Data taken from PubChem BioAssay (NCATS).
Results filed as inconclusive are left out. Activity calls are given as the source filed them. Unless noted, calls come from the whole dose curve; as a rule, active = well fitted curve in the direction sought with a large enough effect; inconclusive = small, poorly fitted or top-dose-only effect, or another doubt; inactive = no such curve, though single readings can be large; an effect the other way counts as inactive or inconclusive.

Assays:
[1] = target: DNA repair nuclease/redox regulator APEX1 (Homo sapiens) (UniProt P27695); test: qHTS Validation Assay for Inhibitors of the Human Apurinic/apyrimidinic Endonuclease 1 (APE1) (AID 1705;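 note: TAMRA fluorescence gain over two minutes as APE1 cuts a quenched THF abasic duplex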)
Chain of DNA repair nuclease/redox regulator APEX1 (Homo sapiens) (P27695 whole entry, looked up): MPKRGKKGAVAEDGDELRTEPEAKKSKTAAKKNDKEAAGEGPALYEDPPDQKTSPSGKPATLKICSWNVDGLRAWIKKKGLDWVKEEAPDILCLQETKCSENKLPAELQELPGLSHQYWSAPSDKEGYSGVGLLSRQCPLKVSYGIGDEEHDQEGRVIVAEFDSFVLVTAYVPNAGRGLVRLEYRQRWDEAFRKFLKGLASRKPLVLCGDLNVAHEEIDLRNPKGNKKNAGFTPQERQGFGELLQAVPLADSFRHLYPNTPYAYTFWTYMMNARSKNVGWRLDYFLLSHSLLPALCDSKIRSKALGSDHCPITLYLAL
In short: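 Endonuclease activity of human APE1 is followed as dequenching when the enzyme incises a tetrahydrofuran abasic site in a short duplex labelled 5'-TAMRA/3'-BHQ-2 (50 nM final), after 15 min enzyme–compound preincubation at room temperature.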

[2] = target: Endonuclease 4 (Escherichia coli (strain K12)) (UniProt P0A6C1); test: Counterscreen for APE1 Inhibitors: qHTS Validation Assay for Inhibitors of Endonuclease IV (AID 1708)
Text: Assay Provider: David M. Wilson, III, National Institute on Aging, NIH
Screening Center PI: Austin, C.P.
Screening Center: NIH Chemical Genomics Center [NCGC]
Escherichia coli endonuclease IV (Endo IV) is the key member of the AP endonuclease superfamily that catalyzes the cleavage of damaged DNA backbone immediately 5' of an AP site. E. coli EndoIV has the same functional activities as human APE1 but has no sequence or structural homology to the human protein. Herein, we utilize E. coli EndoIV to counter screen compound libraries as part of a high-throughput campaign for APE1 inhibitor identification. […]
Inhibition of APE1 activity was screened by utilizing double-stranded short substrate containing tetrahydrofuran (THF) abasic site labeled with rhodamine-type fluorophore (TAMRA) at the 5'-end and with non-fluorescent Black Hole Quencher-2 (BHQ-2) at the opposing 3'-end. An increase in the fluorescence intensity due to incision of the abasic site by APE1 was used to measure the enzyme activity. […]
Three uL of enzyme were dispensed to 1536-well Greiner black solid bottom plates. […] The plates were immediately transferred into ViewLux High-throughput CCD imager (Perkin-Elmer) in order to measure the reaction progress in kinetic mode (three reads every 60 seconds) using 525 nm excitation and 598 nm emission fluorescence protocol. […]

[3] = qHTS Assay for Modulators of Human Peripheral Myelin Protein 22 (PMP22) Expression/Activity (AID 1967; active = well fitted curve in the direction sought with a large enough effect in the signal ratio; the % refers to the signal ratio)
In short: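 Quantitative HTS in a mouse Schwann cell line expressing dual click beetle luciferases: Pmp22 promoter (green) and control EF-alpha promoter (red). After 24h treatment, corrected green/red signal ratio gave %Activity relative to untreated cells.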

[4] = target: Ferritin light chain (Equus caballus) (UniProt P02791); test: qHTS Validation Assay for Identification of Novel General Anesthetics (AID 2323)
Chain of Ferritin light chain (Equus caballus) (P02791 2-175 limits assumed): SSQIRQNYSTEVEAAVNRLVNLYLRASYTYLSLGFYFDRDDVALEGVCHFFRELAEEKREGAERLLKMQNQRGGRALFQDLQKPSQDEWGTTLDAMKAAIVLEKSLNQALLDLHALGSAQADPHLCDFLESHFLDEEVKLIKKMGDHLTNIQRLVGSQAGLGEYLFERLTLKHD
In short: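 Apoferritin from horse spleen (10 uM) was mixed with 1-aminoanthracene at 50% saturation in PBS, then compounds were added. After 10 min at room temperature, fluorescence was read (ex 380 nm, em 535 nm) and normalized to free-probe and complex controls.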

[5] = target: ATP-dependent DNA helicase Q1 (Homo sapiens) (UniProt P46063); test: qHTS Validation Assay for Inhibitors of RecQ-Like Dna Helicase 1 (RECQ1) (AID 2353)
Chain of ATP-dependent DNA helicase Q1 (Homo sapiens) (P46063 whole entry, looked up): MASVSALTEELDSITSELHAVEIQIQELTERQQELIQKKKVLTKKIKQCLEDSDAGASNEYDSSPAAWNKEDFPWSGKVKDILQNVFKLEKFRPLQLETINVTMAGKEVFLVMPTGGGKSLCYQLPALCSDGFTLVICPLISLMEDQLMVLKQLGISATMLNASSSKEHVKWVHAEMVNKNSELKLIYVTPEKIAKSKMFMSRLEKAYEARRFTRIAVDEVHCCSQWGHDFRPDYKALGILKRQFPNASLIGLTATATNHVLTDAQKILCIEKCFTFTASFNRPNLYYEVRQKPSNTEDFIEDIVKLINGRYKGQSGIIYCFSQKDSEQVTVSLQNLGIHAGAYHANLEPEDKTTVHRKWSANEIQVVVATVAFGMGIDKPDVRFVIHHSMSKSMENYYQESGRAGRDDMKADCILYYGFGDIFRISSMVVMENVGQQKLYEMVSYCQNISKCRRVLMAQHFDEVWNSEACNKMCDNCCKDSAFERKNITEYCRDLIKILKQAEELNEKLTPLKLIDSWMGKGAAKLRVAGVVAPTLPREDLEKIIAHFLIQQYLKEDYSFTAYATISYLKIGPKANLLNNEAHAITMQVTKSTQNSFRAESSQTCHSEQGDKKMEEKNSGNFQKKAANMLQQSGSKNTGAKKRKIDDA
In short: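 RECQ1T1 50 nM; forked duplex (20 bp + 30-nt ss tails) 200 nM, ATP 2 mM final; pH 8.0, 2 mM MgCl2, 2.5 ug/ml poly(dI-dC); 15 min compound preincubation; discontinuous kinetic read over 2 h at RT.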

[6] = Cytometric Cell-Based qHTS for Inhibitors of the mTORC1 Signaling Pathway in MEF (Tsc2-/-, p53-/-) Cells (AID 2660);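 note: Tsc2 and p53 null MEFs carrying empty vector with compound for 24 h; percent of cells above a phospho-rpS6 to PI ratio cutoff in each well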
In short: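 Immunofluorescence qHTS of rpS6 Ser235/236 phosphorylation: MEFs (Tsc2-/-, p53-/-) treated 24 h, 37 C, in DMEM + 10% FBS. Alexa-488 signal normalized to PI count, referenced to rapamycin (7.5 nM) and DMSO; PI cell number recorded for viability.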

[7] = High Content Imaging Cell-Based qHTS for Inhibitors of the mTORC1 Signaling Pathway in MEF (Tsc2-/-, p53-/-) Cells (AID 2666); conditions: at 38.3 µM (top of the series);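 note: percent of cells scored positive for phospho-rpS6 Ser235/236 immunostaining by imaging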
In short: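 MEF Tsc2-/- p53-/- (empty vector), DMEM/10% FBS; cpd 24 h 37 °C; PFA fix, Alexa-488 p-rpS6 S235/236 Ab, Hoechst; imaged; rapamycin-defined inhibition; % positive cells/well.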

[8] = High Content Imaging Cell-Based qHTS for Inhibitors of the mTORC1 Signaling Pathway in MEF Cells (AID 2667);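 note: Tsc2-/- p53-/- MEFs stably re-expressing wild-type Tsc2 exposed 24 h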
In short: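 Read-out is the share of phospho-rpS6-positive cells per well, from Hoechst-normalized Alexa-488 Ser235/236 staining imaged on IN Cell. Cells: WT Tsc2-expressing Tsc2-/-, p53-/- MEFs exposed to compound for 24 hrs.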

[9] = target: RecQ-like DNA helicase BLM (Homo sapiens) (UniProt P54132); test: qHTS Validation Assay for Inhibitors of Bloom's syndrome helicase (BLM) (AID 2364)
Chain of RecQ-like DNA helicase BLM (Homo sapiens) (P54132 whole entry, looked up): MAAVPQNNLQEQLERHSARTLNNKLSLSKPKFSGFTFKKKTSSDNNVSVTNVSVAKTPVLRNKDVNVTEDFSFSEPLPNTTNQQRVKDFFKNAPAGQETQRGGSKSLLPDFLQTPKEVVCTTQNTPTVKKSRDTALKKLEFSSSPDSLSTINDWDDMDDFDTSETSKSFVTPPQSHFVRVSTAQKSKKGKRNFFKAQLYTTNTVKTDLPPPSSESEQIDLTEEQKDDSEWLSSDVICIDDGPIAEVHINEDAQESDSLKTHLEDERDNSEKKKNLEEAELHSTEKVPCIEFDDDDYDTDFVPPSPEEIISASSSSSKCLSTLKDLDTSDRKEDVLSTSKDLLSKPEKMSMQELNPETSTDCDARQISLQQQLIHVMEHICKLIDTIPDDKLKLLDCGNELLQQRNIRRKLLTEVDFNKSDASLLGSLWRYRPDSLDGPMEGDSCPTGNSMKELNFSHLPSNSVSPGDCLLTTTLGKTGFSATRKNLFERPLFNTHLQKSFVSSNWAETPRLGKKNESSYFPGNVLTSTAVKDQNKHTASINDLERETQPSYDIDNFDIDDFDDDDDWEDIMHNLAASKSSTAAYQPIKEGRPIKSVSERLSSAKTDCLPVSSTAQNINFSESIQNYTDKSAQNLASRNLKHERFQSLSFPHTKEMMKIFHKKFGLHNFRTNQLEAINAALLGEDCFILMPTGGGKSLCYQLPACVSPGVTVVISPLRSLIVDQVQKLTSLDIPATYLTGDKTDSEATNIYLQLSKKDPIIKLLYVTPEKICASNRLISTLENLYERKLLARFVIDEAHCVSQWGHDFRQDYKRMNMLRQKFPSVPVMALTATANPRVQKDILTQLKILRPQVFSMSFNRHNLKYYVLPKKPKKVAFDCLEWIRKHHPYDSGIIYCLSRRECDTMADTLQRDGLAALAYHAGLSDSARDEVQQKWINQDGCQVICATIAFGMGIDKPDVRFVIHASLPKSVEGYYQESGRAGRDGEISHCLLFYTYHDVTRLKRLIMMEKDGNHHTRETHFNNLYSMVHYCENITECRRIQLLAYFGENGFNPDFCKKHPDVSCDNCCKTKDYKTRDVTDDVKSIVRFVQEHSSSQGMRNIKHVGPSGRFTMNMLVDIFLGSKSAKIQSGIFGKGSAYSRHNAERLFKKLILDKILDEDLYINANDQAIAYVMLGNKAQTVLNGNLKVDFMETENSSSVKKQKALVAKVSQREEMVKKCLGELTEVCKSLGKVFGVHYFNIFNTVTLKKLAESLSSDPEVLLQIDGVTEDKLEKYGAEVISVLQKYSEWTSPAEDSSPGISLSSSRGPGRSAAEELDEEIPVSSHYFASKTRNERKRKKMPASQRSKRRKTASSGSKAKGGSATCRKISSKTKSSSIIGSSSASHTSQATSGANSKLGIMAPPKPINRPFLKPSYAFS
In short: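 50 nM BLM preincubated 15 min at room temperature with compound in pH 8.0 Tris buffer containing 2.5 ug/ml poly(dI-dC); started with 200 nM TAMRA/BHQ-2 forked duplex and 2 mM ATP (final). Unwinding read as TAMRA fluorescence increase, two reads 2 h apart.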

Measured: outcome

NCCCC(=O)O
inactive: [1] | [2] | [3] | [4] | [5] | [6] | [7] | [8]

CN[C@H]1CC[C@@H](c2ccc(Cl)c(Cl)c2)c2ccccc21
inactive: [1] | [2] | [5] | [9]
